ALR H2O2 inh: inhibitors of human ALR sulfhydryl oxidase, primary screen, biochemical, H2O2 detection, HRP-luminol luminescence, single point. inhibition, % (concentration not given with the values). hit rate 3.8% among 290,000. FAD-linked sulfhydryl oxidase ALR (Homo sapiens), P55789. purified ALR, DTT oxidation;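 active means mean replicate inhibition above about 79%, with every replicate also reaching it, limit read from the data; inconclusive means only one of the two criteria met; inactive means mean below limit and not every replicate reaching it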
Efflux pump mplx: inhibitors of Candida efflux pumps in yeast, primary screen, S. cerevisiae, Nile Red, multiplex. S. cerevisiae Candida pump triplex. inhibition, % at 10 µM. hit rate 0.44% among 330,000. AID 485275, 2010;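 active means plate passing quality check with inhibition over a set limit, or well fluorescence over plate mean plus 4 SD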;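 further: Nile Red retained in pooled yeast measured as flow cytometry median fluorescence; 0% = buffer negative control and 100% = Enniatin B positive control; higher means more Nile Red kept so more efflux inhibition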
VLA-4 inh: inhibition in human VLA-4 binding assay, primary screen, VLA-4 allosteric modulator project, MLPCN library, flow cytometry, VLA-4 expressing cells; Integrin alpha-4 (Homo sapiens), P13612; ligand binding flow cytometry; inhibition, % (about 7 µM as worked out from the volumes in the protocol); hit rate 0.2% among 330,000; AID 2557, 2010; in the data active means inhibition above about 50%
AHR act: AHR activators, primary screen, cell-based, luminescence, luciferase reporter, human; activation, % at 5 µM; Aryl hydrocarbon receptor (Homo sapiens), P35869; hit rate 2.5% among 320,000; AID 2796, 2010; AHR-responsive luciferase reporter cells; in the data active means activation above about 47%;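 further: 0% = vehicle wells and 100% = reference agonist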
Mot1-301 SUMO: yeast Mot1-301 growth rescue at high temperature, primary screen, SUMOylation pathway inhibitor project, S. cerevisiae, ATP luminescence, 38.5C; S. cerevisiae Mot1-301 growth rescue; percent above DMSO median, 100 means doubled; growth rescue, % at 18.8 µM; hit rate 1% among 320,000;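 active means every valid replicate shows activation above 250% relative to neutral control wells; inactive means the rest, any valid replicate at or below 250%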;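 further: OY570 slx delta 5 strain wells were the positive control but not used for scaling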
A1 inh: caspase 3/7 activation in MEF A1-2A-BIM cells, primary screen, A1 inhibitor project, cell-based, luminescence, HTS. hit rate 0.066% among 330,000. Caspase-Glo 3/7 luminescence, 3 h; percent of clofoctol response, vehicle zero. caspase activation, % (test concentration not listed);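 active means over half of replicate activation scores above 10%, or exactly half above 10 with the replicate mean above 10; inconclusive means replicate mean below 10 yet half the replicates above 10; inactive means over half of replicates below 10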
AHR act confirm: AHR activators, confirmation, cell-based, luminescence, luciferase reporter, human; shares compounds with AHR act; human cells, AHR-responsive luciferase reporter; activation, % at 9 µM; hit rate 87% among 2,300; AID 2845, 2010; in the data active means activation above about 49%;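 further: HepG2 hepatoma cells carrying a DRE-driven firefly luciferase reporter; 0% = vehicle wells and 100% = reference agonist wells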
PXR act counter: human PXR activators, counter-screen for AHR activator project, cell-based, luciferase luminescence | activation, % at 11.6 µM | shares compounds with AHR act | cell-based PXR reporter | hit rate 88% among 2,300 | AID 434939, 2010; in the data active means activation above about 11%;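 further: human hepatoma DPX-2 cells expressing full-length human PXR; 0% = DMSO and 100% = reference agonist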
Target sequence (O75469 whole entry, looked up): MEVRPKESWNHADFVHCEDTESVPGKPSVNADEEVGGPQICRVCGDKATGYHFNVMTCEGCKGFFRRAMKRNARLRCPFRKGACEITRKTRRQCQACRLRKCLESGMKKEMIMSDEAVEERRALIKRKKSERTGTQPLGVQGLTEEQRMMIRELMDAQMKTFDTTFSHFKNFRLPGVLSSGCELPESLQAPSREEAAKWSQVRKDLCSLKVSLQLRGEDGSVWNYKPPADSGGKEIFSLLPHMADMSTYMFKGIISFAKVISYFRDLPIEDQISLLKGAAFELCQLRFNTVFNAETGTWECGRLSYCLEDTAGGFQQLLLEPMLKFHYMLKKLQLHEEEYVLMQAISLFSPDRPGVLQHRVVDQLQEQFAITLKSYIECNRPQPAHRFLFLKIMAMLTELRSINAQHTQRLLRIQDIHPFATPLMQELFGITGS
Active calls of the source: *; ? = inconclusive; . = no result given. A selection: hits, their analogues and other compounds. The true share with any hit is near 7.2%.

SMILES | ALR H2O2 inh | Efflux pump mplx | VLA-4 inh | AHR act | Mot1-301 SUMO | A1 inh | AHR act confirm | PXR act counter
O=C(NCc1cccnc1)c1cnc2sccn2c1=O | . | 0 | -5 | 81* | 6 | 1 | 40 | 4
O=C(Nc1cc(Cl)ccc1-n1cncn1)c1cc(F)cc(F)c1 | 2 | 0 | 2 | 41 | 11 | 0 | . | .
COc1ccc(-c2nc3n(c2C)Cc2ccccc2-3)cc1 | 99* | 0 | 4 | 80* | 39 | -2 | 149* | 17*
O=C(COC(=O)c1nn(-c2ccccc2C(F)(F)F)cc1O)c1ccc(OC(F)F)cc1 | -1 | 0 | 9 | 4 | 3 | -1 | . | .
CC(C)c1nc2c([nH]1)c(=O)n(C)c(=O)n2C | -4 | 0 | -8 | 3 | -4 | 1 | . | .
Cc1cc(C)cc(Nc2nc3c([nH]2)c(=O)n(C)c(=O)n3C)c1 | 8 | 0 | 8 | 95* | 5 | 0 | 38 | 27*
CN(C(=O)CN1C(=O)c2cc(Cl)c(Cl)cc2C1=O)C1CCS(=O)(=O)C1 (centres undefined) | -2 | 0 | 8 | -1 | 5 | 0 | . | .
Cc1ccc2cc3c(NC(=O)c4ccco4)nn(C)c3nc2c1 | . | 0 | 3 | 82* | 13 | -1 | 97* | 2
O=C(NC(=S)Nc1ccccc1N1CCCC1)c1ccco1 | ? | 0 | -8 | 169* | -6 | 0 | 124* | 31*
Nc1nonc1-n1nnc(C(=O)N/N=C/c2ccccc2Br)c1CN1CCCC1 | . | 0 | 6 | 4 | 4 | 0 | . | .
COc1ccc(-c2cc3cc(OC)c(OC)cc3c(C)n2)cc1C | -2 | 0 | 2 | 96* | 6 | -1 | 58* | 29*
CC(C)(C)NS(=O)(=O)c1ccc(CCC(=O)NCc2cccnc2)cc1 | -7 | 0 | -9 | 7 | -4 | 0 | . | .
Oc1oc(-c2ccccc2)nc1/C=N/c1nccs1 | 12 | 0 | 4 | 100* | -16 | 0 | 78* | .
COC(=O)Nc1cc(C)nc2ccccc12 | -7 | 0 | 5 | 11 | -4 | 0 | . | .
COc1cc(C#Cc2c(-c3cncn3C)n(C)c3ccc(Br)cc23)cc(OC)c1 | -7 | 0 | 24 | 27 | 31 | 0 | . | .
CC(=O)n1c2ccccc2c2c1c1ccccc1n2C | . | 0 | -1 | 109* | 3 | 0 | 113* | 22*
CCc1ccc2[nH]c3nc(N/N=C/c4ccc(O)cc4O)nnc3c2c1 | . | 0 | -3 | 83* | 4 | 1 | 90* | .
c1cnc2c(OCc3nc4ccccc4[nH]3)cccc2c1 | -6 | 0 | 8 | 110* | -8 | -2 | 149* | 110*
COc1ccc2c(=O)c3c(=O)n(-c4ccccc4)c(-c4ccc(C)cc4)nc3oc2c1 | 5 | 0 | 1 | 12 | 1 | 0 | . | .
COc1ccccc1-c1nn2c(-c3ccco3)nnc2s1 | 3 | 0 | 2 | -2 | -4 | -2 | . | .
c1ccc(C2Nc3ccccc3-c3nc4ccccc4n32)nc1 (centres undefined) | 13 | 0 | -3 | 80* | 256 | -1 | 88* | 114*
Fc1ccc(F)c(C2=NNC(=Nc3ccccc3F)SC2)c1 | 0 | 0 | -2 | 79* | 0 | -1 | 70* | 56*
O=c1c2ccccc2nc(/C=C/c2cccc([N+](=O)[O-])c2)n1CCO | 1 | 0 | -8 | 106* | -12 | 0 | 69* | 21*
COc1cc(OC)cc(C(=O)OCC(=O)NCCCc2ccccc2)c1 | -6 | 0 | 10 | 1 | 3 | 1 | . | .
Cc1nc(Cl)sc1C(=O)Nc1ccc(C(F)(F)F)cc1 | 6 | 0 | 13 | 99* | 4 | -2 | 106* | .
CCCn1c(/C=C/c2ccccc2)nc2ccccc21 | 1 | 0 | . | 88* | -9 | -7 | 118* | 45*

From PubChem BioAssay
